The entries come from a sample that favours hits as a whole.
RVFV N-RNA inh: inhibitors of RVFV nucleoprotein–RNA binding, primary screen, biochemical, fluorescence polarization; % bound, % (no concentration beside the values); AID 651828, 2012; 0.1% of 20,000 active; P21700; RVFV N-RNA binding; hits give low values; in the data active = % bound below about 75%
Target sequence (P21700 whole entry, looked up): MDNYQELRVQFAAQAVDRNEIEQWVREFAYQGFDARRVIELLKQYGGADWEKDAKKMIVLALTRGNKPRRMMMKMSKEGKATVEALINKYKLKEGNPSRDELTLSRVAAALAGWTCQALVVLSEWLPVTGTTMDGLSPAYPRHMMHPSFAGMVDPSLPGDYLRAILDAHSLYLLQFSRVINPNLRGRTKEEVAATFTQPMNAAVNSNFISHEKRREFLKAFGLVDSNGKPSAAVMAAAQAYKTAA
* = called active by the depositor.

For Cc1nnc(C)n1N1C(=O)c2cccc3cccc(c23)C1=O the results were RVFV N-RNA inh 88.
Screening CC1(C)CC(=O)C=C(NC(=O)Nc2ccc(Cl)cc2)C1 returned RVFV N-RNA inh 95.
`CNc1oc(-c2ccc(OC)cc2)nc1C#N` gave RVFV N-RNA inh 96.
Cc1c(C(=O)Nc2ccc(OC(F)F)cc2)oc2ccc(Cl)cc12 was read as RVFV N-RNA inh 90.
For CC(NC1CC(=O)N(C)C1=O)c1ccccc1 (centres undefined) the results were RVFV N-RNA inh 95.
`CCN(CC)CCNC(=O)c1c(C)[nH]c(/C=C2\C(=O)Nc3ccc(Cl)cc32)c1C` gave RVFV N-RNA inh 109.
Screening CC(C)(C)OC(=O)N1CCN(CCNC(=O)Nc2cc(Cl)cc(Cl)c2)CC1 returned RVFV N-RNA inh 92.
For C#CCN1C(=O)S/C(=C/c2cc(C)n(-c3ccc(OC)cc3)c2C)C1=O the results were RVFV N-RNA inh 105.
`COc1ccc(-c2cc(=O)oc3c(C)c(O)c(CN4CCCC(C)C4)cc23)cc1` (centres undefined) gave RVFV N-RNA inh 93.
For CCCC(=O)ON1C(=O)c2cccc3cccc(c23)C1=O the results were RVFV N-RNA inh 98.
For Cc1c(OC(C)C)ccc2c3c(c(=O)oc12)CCC3 the results were RVFV N-RNA inh 107.
For CSc1ccc(S(=O)(=O)NC2CCCC2)cc1 the results were RVFV N-RNA inh 95.
For COC(=O)C(O)(c1c(C)nn(-c2ccccc2)c1N)C(F)(F)F (centres undefined) the results were RVFV N-RNA inh 90.
Cc1cc(NC(C)c2ccccc2)cc(=O)n1Cc1ccco1 (centres undefined) was read as RVFV N-RNA inh 96.
`Nc1nnc(SCC(=O)NCc2ccco2)n1CC(=O)NCc1ccco1` gave RVFV N-RNA inh 95.
`COc1ccc(/C=C2\SC(=O)N(C)C2=O)c2ccccc12` gave RVFV N-RNA inh 79.
`O=C1Nc2ccccc2/C1=C\c1c(Cl)[nH]c2ccccc12` gave RVFV N-RNA inh 103.
COc1ccc(OC)c(NC(=O)CSc2nc3c(c(=O)n2Cc2ccccc2)SC(C)C3)c1 (centres undefined) was read as RVFV N-RNA inh 99.
Screening O=C1CCc2cc(S(=O)(=O)N3CCc4ccccc43)cc3c2N1CC3 returned RVFV N-RNA inh 93.
Cc1nn(Cc2cccc(C(=O)Nc3nc4ccc(S(C)(=O)=O)cc4s3)c2)c(C)c1Cl was read as RVFV N-RNA inh 92.
Screening CCN1CCN(Cc2ccc(NC(=O)Nc3cc(F)ccc3F)cc2)CC1 returned RVFV N-RNA inh 103.
CC1CCCC/C1=N/NC(=O)CNc1ccc(Cl)cc1 (centres undefined) was read as RVFV N-RNA inh 110.
For Cc1ccc(CS(=O)(=O)CC(O)COc2ccc(F)cc2)cc1 (centres undefined) the results were RVFV N-RNA inh 97.
Screening CCN(C(=O)C12CCC(C)(C(=O)C1)C2(C)C)c1ccccc1 (centres undefined) returned RVFV N-RNA inh 94.
`O=C1C=C(O)c2cccc3cccc1c23` gave RVFV N-RNA inh 45*.
For O[C@H]1CCCC2CCCCC21 (some centres undefined) the results were RVFV N-RNA inh 99.
COC(=O)c1cc(-c2ccc(OC)cc2)n[nH]1 was read as RVFV N-RNA inh 89.
`COc1cc2ncnc(NCc3cccc4c3OCO4)c2cc1OC` gave RVFV N-RNA inh 94.
CN(C)c1ccc(/C=N/NC(=S)NC(C)(C)C)cc1 was read as RVFV N-RNA inh 94.
`Cc1ccc(C(C)(C)CCN2CCCN(C)CC2)o1` gave RVFV N-RNA inh 91.
O=C(c1ccc(Cl)cc1)N1CCS(=NS(=O)(=O)c2ccc(Cl)cc2)CC1 was read as RVFV N-RNA inh 97.
Cn1c(=NC(=O)CN2C(=O)CCC2=O)sc2cccc(F)c21 was read as RVFV N-RNA inh 101.
For COc1ccc(C(=O)NNc2ncnc3c2cnn3-c2ccc(F)cc2)cc1 the results were RVFV N-RNA inh 90.
`O=C(CSc1nc2c(c(=O)[nH]1)CN(Cc1ccc(Cl)cc1)CC2)NCc1ccccc1` gave RVFV N-RNA inh 97.
Screening COc1ccc(O)cc1 returned RVFV N-RNA inh 99.
`COc1c(F)c(F)c(/C=C/CN2CCOCC2)c(F)c1F` gave RVFV N-RNA inh 94.
`NC(=S)N/N=C1\CCCC\C1=C/c1ccco1` gave RVFV N-RNA inh 96.
For CCOC(=O)c1c(C)[nH]c(/C=C2\C(=O)Nc3ccccc32)c1C the results were RVFV N-RNA inh 12*.
Screening COC(=O)c1ccc(C)c(NC(=O)C(OC)c2ccccc2)c1 (centres undefined) returned RVFV N-RNA inh 97.
For COC(=O)c1ccc(CO/N=C(\N)c2ccc(C(C)(C)C)cc2)o1 the results were RVFV N-RNA inh 94.
`COc1ccc(N2CCN(/C(=N/S(=O)(=O)c3ccccc3)Nc3nc(C)cc(C)n3)CC2)cc1` gave RVFV N-RNA inh 95.
Screening COc1ccc(C2=CC(=O)C=CC2=O)cc1 returned RVFV N-RNA inh 52*.

Compound activity (PubChem)
